Measurements from PubChem BioAssay AID1159580 (chemical genetic matrix, 2015).
Several values for one entry are separate records, joined by “and”; a condition that tells them apart may be missing. Equal entries are not always repeated. The whole screen tested about 5,500 compounds, of which about 2,000 (36%) were called active. About 18% were inconclusive and are not listed. Rule as the data show it: active = normalized growth mostly below about 0.91 (no sharp cut-off); inconclusive = no clear call, values can overlap the other calls; inactive = mostly above about 0.92. This is one part of the list.

Experiment: chemical genetic growth profiling, strain panel (AID 1159580);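 also: tested at 20 µM; growth read once vehicle control cultures reached saturation at 30 °C; 1 = growth at the plate median or of vehicle wells; lower values mean less growth of the strain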
Conditions: S. cerevisiae deletion strains, growth OD

Measured: normalized growth

C[n+]1ccccc1/C=N/O
inactive: locus YAL013W, strain DEP1, hits give low values 1.01 | locus YAL021C, strain ccr4, hits give low values 0.99 | locus YAL026C, strain drs2, hits give low values 1.02 | locus YAL030W, strain snc1, hits give low values 1 | locus YBL061C, strain skt5, hits give low values 0.992 | locus YBR009C, strain hhf1, hits give low values 1.03 | locus YBR021W, strain FUR4, hits give low values 0.985 | locus YBR023C, strain chs3, hits give low values 0.995 | locus YBR171W, strain sec66, hits give low values 1 | locus YBR229C, strain ROT2, hits give low values 1.01 | locus YBR231C, strain swc5, hits give low values 1.02 | locus YBR279W, strain paf1, hits give low values 1.01 | locus YCL011C, strain gbp2, hits give low values 1.01 | locus YCL016C, strain dcc1, hits give low values 1.01 | locus YCL029C, strain bik1, hits give low values 1.01 | locus YCL069W, strain vba3, hits give low values 1 | locus YCR088W, strain abp1, hits give low values 1 | locus YDL005C, strain med2, hits give low values 0.986 | locus YDL035C, strain GPR1, hits give low values 1.01 | locus YDL040C, strain nat1, hits give low values 1.01 | locus YDL074C, strain BRE1, hits give low values 1 | locus YDL101C, strain DUN1, hits give low values 1.01 | locus YDL134C, strain PPH21, hits give low values 0.997 | locus YDL185W, strain tfp1, hits give low values 0.999 | locus YDL192W, strain arf1, hits give low values 1 | locus YDR001C, strain nth1, hits give low values 0.997 | locus YDR069C, strain doa4, hits give low values 1.02 | locus YDR101C, strain arx1, hits give low values 1 | locus YDR137W, strain rgp1, hits give low values 1.01 | locus YDR150W, strain NUM1, hits give low values 1.01 | locus YDR159W, strain sac3, hits give low values 0.967 | locus YDR162C, strain NBP2, hits give low values 1.01 | locus YDR195W, strain ref2 0.999 | locus YDR297W, strain sur2, hits give low values 1.01 | locus YDR318W, strain mcm21, hits give low values 0.994 | locus YDR334W, strain swr1, hits give low values 1 | locus YDR335W, strain msn5, hits give low values 1.01 | locus YDR388W, hits give low values 0.996 | locus YDR392W, strain spt3, hits give low values 0.918 | locus YDR502C, strain sam2, hits give low values 1 | locus YEL003W, strain gim4, hits give low values 1.01 | locus YEL037C, strain rad23, hits give low values 0.998 | locus YEL061C, strain CIN8 (second series), hits give low values 1.02 | locus YEL061C, strain CIN8, hits give low values 1.01 | locus YER015W, strain faa2, hits give low values 1.01 | locus YER016W, strain bim1, hits give low values 0.991 | locus YER110C, hits give low values 1.01 | locus YER111C, strain swi4, hits give low values 1 | locus YER155C, strain BEM2 (second series), hits give low values 1.02 | locus YER155C, strain BEM2, hits give low values 0.998 | locus YER167W, strain BCK2, hits give low values 1.01 | locus YFR010W, strain ubp6, hits give low values 1.02 | locus YGL078C, strain dbp3, hits give low values 1.02 | locus YGL086W, strain mad1, hits give low values 1.01 | locus YGL167C, strain pmr1, hits give low values 1.01 | locus YGL173C, strain kem1, hits give low values 0.991 | locus YGL227W, strain vid30, hits give low values 0.994 | locus YGL240W, strain doc1, hits give low values 0.993 | locus YGL248W, strain PDE1, hits give low values 1.01 | locus YGL253W, strain hxk2, hits give low values 1.02 | locus YGR078C, strain PAC10, hits give low values 1.01 | locus YGR135W, strain pre9, hits give low values 1.01 | locus YGR229C, strain SMI1, hits give low values 1.02 | locus YGR252W, strain gcn5, hits give low values 0.954 | locus YHR013C, strain ard1, hits give low values 0.982 | locus YHR027C, strain rpn1, hits give low values 1 | locus YHR030C, strain SLT2, hits give low values 1.01 and 1 | locus YHR079C, strain IRE1 (second series), hits give low values 0.995 | locus YHR079C, strain IRE1, hits give low values 0.997 | locus YHR094C, strain hxt1, hits give low values 1 | locus YHR129C, strain ARP1, hits give low values 1.01 | locus YHR142W, strain chs7, hits give low values 1.02 | locus YHR200W, strain rpn10, hits give low values 0.99 | locus YIL066C, strain RNR3, hits give low values 1.01 | locus YIL073C, strain SPO22, hits give low values 0.996 | locus YIL125W, strain kgd1, hits give low values 0.985 | locus YIR030C, strain dcg1, hits give low values 1.01 | locus YJL092W, strain hpr5, hits give low values 1.01 | locus YJL095W, strain BCK1 (second series), hits give low values 0.99 | locus YJL095W, strain BCK1, hits give low values 1.01 | locus YJL115W, strain asf1, hits give low values 1.01 | locus YJL129C, strain trk1, hits give low values 1.01 | locus YJL134W, strain LCB3, hits give low values 1.01 | locus YJL154C, strain vps35, hits give low values 1.02 | locus YJL164C, strain tpk1, hits give low values 1 | locus YJL166W, strain qcr8, hits give low values 1.01 | locus YJL168C, strain set2, hits give low values 0.995 | locus YJL187C, strain SWE1 (second series), hits give low values 1.01 | locus YJR043C, strain POL32, hits give low values 0.995
